Inconclusive results are not listed. The source made the active and inactive calls. How the source made its calls: active means hit-call score of the fitted dose curve at least 0.9, where 1 is the maximum; inconclusive means response in the unintended direction; inactive means score below 0.9.
The molecules below were run on xenobiotic metabolism (CYP1A1), CYP1A1 (gene 1543) (assay: CLD_CYP1A1_24hr: CellzDirect (CLD) Gene Expression Assay for xenobiotic metabolism (CYP1A1) at 24 hours (AID 2283673)).
Experimental: CLD_24hr is a cell-based, multiplexed-readout assay that uses hepatocyte, a human liver primary cell, with measurements taken at 24 hours after chemical dosing in a 96-well plate.CLD_CYP1A1_24hr is one of 16 assay component(s) measured or calculated from the CLD_24hr assay. It is designed to make measurements of mRNA induction, a form of inducible reporter, as detected with chemiluminescence signals by Quantitative Nuclease Protection Assay (qNPA) technology.Data from the assay component CLD_CYP1A1_24hr was analyzed at the endpoint, CLD_CYP1A1_24hr, in the positive analysis fitting direction relative to DMSO as the negative control and baseline of activity. Using a type of inducible reporter, gain-of-signal activity can be used to understand changes in the reporter gene as they relate to the gene CYP1A1. Furthermore, this assay endpoint can be referred to as a primary readout. To generalize the intended target to other relatable targets, this assay endpoint is annotated to the cyp intended target family, where subfamily is xenobiotic metabolism.
Human hepatocyte cultures were treated daily for two consecutive days with fresh dosing solutions containing appropriate concentrations of the 320 ToxCast chemicals (chemical identities were blinded to CellzDirect and other ToxCast collaborators), vehicle control (0.2% DMSO), and positive control inducers as summarized in Table 1. Due to the large number of treatment groups and chemicals examined, the ToxCast chemicals were divided into two groups (spanning two independent cultures of hepatocytes from separate donor preparations (Hu778: ToxCast plates 1 and 2; Hu776: ToxCast plates 3 and 4). Each preparation of human hepatocyte cultures was treated with respective vehicle control, medium only control, set of six positive controls/reference chemicals for the five hepatic receptor pathways, and a subset of eight of the ToxCast chemicals (indoxacarb, pyrithiobac-sodium, norflurazon, cyhalofop-butyl, methomyl, thiram, acetochlor, and propiconazole). These replicate data, coupled with internal replicates designed within the blinded ToxCast chemical library, provided additional data to evaluate interindividual differences between hepatocyte preparations and their potential impact on chemical profiles.Cell morphology and integrity were evaluated using phase-contrast microscopy as an indicator of hepatocyte cell health (Tyson & Green, 1987). Cultures for each treatment group (i.e., media, vehicle [0.2% DMSO], positive control inducers [multiple concentrations], and the ToxCast chemicals [multiple concentrations]) were observed and cell morphology was assessed relative to vehicle control cultures at each harvest time point (0, 6, 24, or 48 h). […] Images were evaluated at the conclusion of the study to assess changes in cell integrity and account for the effects of chemical exposure on uncharacteristic changes in concentration-dependent gene expression profiles. The results from these determinations of apparent cytotoxicity were annotated (yes/no) alongside the corresponding qNPA data for reference.At the conclusion of each treatment period, hepatocyte cultures (96-well) were washed with 1 volume of HBSS, lysed by addition of 25 ul ArrayPlate lysis buffer (HTG, Tucson, AZ), and 70 ul/well of Denaturation Oil, denatured by incubation at 95C for 10 min, and frozen at approximately -70C until analysis by nuclease protection assay (qNPA) (Roberts et al., 2007). For qNPA analysis, cell lysates were thawed at 50C for approximately 30 min, qNPA probes were added, and samples were incubated at 95C for 10 min to begin the detection process by denaturing the target RNA, dissociating the duplexes and secondary structure hybridization. At the conclusion of the hybridization period, S1 nuclease reagent was added to each sample to digest all nonprotected nucleotides at 50C for 60-90 min. […]

| SMILES | AC50 | outcome |
| --- | --- | --- |
| CC(C)Nc1nc(Cl)nc(NC(C)C)n1 | 11.4 µM (active) |  |
| CCOP(=S)(OCC)Oc1nc(Cl)n(C(C)C)n1 | 2.18 µM (active) |  |
| CC(C)N1C(=O)c2ccccc2NS1(=O)=O |  | inactive |
| COc1ccc(-c2ccccc2)cc1NNC(=O)OC(C)C | 14.1 µM (active) |  |
| Clc1cccc(C(Cl)(Cl)Cl)n1 | 3.97 µM (active) |  |
| CCCCC(O)(Cn1cncn1)c1ccc(Cl)cc1Cl (stereo not given) | 4.35 µM (active) |  |
| Nc1cnn(-c2ccccc2)c(=O)c1Cl |  | inactive |
| CCN(CC)C(=O)C(C)Oc1cccc2ccccc12 (stereo not given) |  | inactive |
| COP(=S)(OC)Oc1ccc([N+](=O)[O-])c(C)c1 | 3.97 µM (active) |  |
| CCCCC(C#N)(Cn1cncn1)c1ccc(Cl)cc1 (stereo not given) | 35.3 µM (active) |  |
| CC1(C)CON(Cc2ccccc2Cl)C1=O |  | inactive |
| CCSC(=O)N1CCCCCC1 |  | inactive |
| CCOc1nc(C(Cl)(Cl)Cl)ns1 |  | inactive |
| COC(=O)N(C(=O)N1CO[C@@]2(C(=O)OC)Cc3cc(Cl)ccc3C2=N1)c1ccc(OC(F)(F)F)cc1 | 1.86 µM (active) |  |
| CC(C)NC(=O)N1CC(=O)N(c2cc(Cl)cc(Cl)c2)C1=O | 20 µM (active) |  |
| CCOP(=O)(OCC)Oc1nc(Cl)c(Cl)cc1Cl |  | inactive |
| CSC(=O)c1c(C(F)F)nc(C(F)(F)F)c(C(=O)SC)c1CC(C)C | 4.78 µM (active) |  |
| O=C(O)c1c(Cl)ccc2cc(Cl)cnc12 |  | inactive |
| CS(=O)(=O)c1cc(C(F)(F)F)ccc1C(=O)c1cnoc1C1CC1 |  | inactive |
| COC(=O)NC(=S)Nc1ccccc1NC(=S)NC(=O)OC | 15.1 µM (active) |  |

| SMILES | AC50 | outcome |
| --- | --- | --- |
| Cc1cc(C)nc(Nc2ccccc2)n1 | 7.59 µM (active) |  |
| C=C(C)CN(CC)c1c([N+](=O)[O-])cc(C(F)(F)F)cc1[N+](=O)[O-] | 20 µM (active) |  |
| O=C1C2CC=CCC2C(=O)N1SC(Cl)(Cl)Cl (stereo not given) |  | inactive |
| COCC(=O)N(c1c(C)cccc1C)C(C)C(=O)OC (stereo not given) |  | inactive |
| CCNP(=S)(OC)O/C(C)=C/C(=O)OC(C)C (stereo not given) | 3.93 µM (active) |  |
| CC(C)=CC1C(C(=O)OCc2coc(Cc3ccccc3)c2)C1(C)C (stereo not given) |  | inactive |
| CCOc1nc(F)cc2nc(S(=O)(=O)Nc3c(Cl)cccc3Cl)nn12 | 20 µM (active) |  |
| COc1cc(OC)nc(NC(=O)NS(=O)(=O)c2ncccc2OCC(F)(F)F)n1 |  | inactive |
| CCOC(=O)C(C)OC(=O)c1cc(Oc2ccc(C(F)(F)F)cc2Cl)ccc1[N+](=O)[O-] (stereo not given) | 20 µM (active) |  |
| Nc1c(Cl)c(Cl)nc(C(=O)O)c1Cl |  | inactive |
| CCOc1cc(C(C)(C)C)ccc1C1COC(c2c(F)cccc2F)=N1 (stereo not given) | 20 µM (active) |  |
| CC1(C)CCC(=Cc2ccc(Cl)cc2)C1(O)Cn1cncn1 (stereo not given) | 4.02 µM (active) |  |
| COP(=S)(OC)SCn1nnc2ccccc2c1=O | 3.65 µM (active) |  |
| COC(=O)NS(=O)(=O)c1ccc(N)cc1 | 0.00106 µM (active) |  |
| CCN(CC)c1nc(C)cc(OP(=S)(OC)OC)n1 | 5.14 µM (active) |  |
| O=c1n(Cl)c(=O)n(Cl)c(=O)n1Cl | 3.97 µM (active) |  |
| N#CN=C1SCCN1Cc1ccc(Cl)nc1 |  | inactive |
| COCC(C)N(C(=O)CCl)c1c(C)csc1C (stereo not given) |  | inactive |
| CNC(=O)Oc1cccc2ccccc12 | 8.24 µM (active) |  |
| CC1(C)C(C=C(Cl)Cl)C1C(=O)OC(C#N)c1cccc(Oc2ccccc2)c1 (stereo not given) | 8.15 µM (active) |  |

From PubChem BioAssay (EPA / NIEHS)
